This is an account of results in PubChem BioAssay.

Chain of PEG-3 (Q6IN02 whole entry, looked up): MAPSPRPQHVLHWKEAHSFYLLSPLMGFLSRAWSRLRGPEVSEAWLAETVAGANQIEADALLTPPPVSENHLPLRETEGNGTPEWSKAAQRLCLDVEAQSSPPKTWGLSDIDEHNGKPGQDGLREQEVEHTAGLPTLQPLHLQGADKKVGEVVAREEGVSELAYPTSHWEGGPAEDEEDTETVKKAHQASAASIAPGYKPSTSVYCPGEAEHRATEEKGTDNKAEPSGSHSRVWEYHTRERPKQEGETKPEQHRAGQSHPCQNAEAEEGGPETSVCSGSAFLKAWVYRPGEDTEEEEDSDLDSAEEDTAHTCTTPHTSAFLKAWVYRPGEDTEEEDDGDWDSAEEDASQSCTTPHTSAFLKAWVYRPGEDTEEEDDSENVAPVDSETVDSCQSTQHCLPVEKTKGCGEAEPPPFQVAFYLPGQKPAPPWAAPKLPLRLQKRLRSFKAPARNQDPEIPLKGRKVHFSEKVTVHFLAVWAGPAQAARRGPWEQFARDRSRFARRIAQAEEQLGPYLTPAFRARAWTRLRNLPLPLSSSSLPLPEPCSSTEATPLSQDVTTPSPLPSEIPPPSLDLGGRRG

The first experiment has as its target PEG-3 (UniProt Q6IN02). Kind of experiment: inhibition of PEG-3 promoter-driven reporter – cell-based, HeLa, luciferase, CREF/GAPDH counter-screen panel, dose response (AID 624167). The conditions noted are these: CREF/GAPDH counter-screens; HeLa PEG-Prom luciferase reporter, overnight, run 1, dose range 1, at 100 µM (top of the series) unless noted. (The purpose of a counterscreen is to sort out artefacts and off-target activity.)
With `NCCCNc1nc(N)c([N+](=O)[O-])c(NC2CCCCC2)n1`, the inhibition (as a rule, the drop in the measured response relative to a control, in per cent) is 96%.
For `O=C1NC(Cc2ccc(O)cc2)c2nc3ccc(F)cc3c(=O)n2-c2cc3ccccc3cc21` (stereo not given), the inhibition is 100%.
On the same count and under the same terms, the figure for `CCOC(=O)C1CCN(c2cc3c(cc2NC(=O)c2ccccc2OCC)n(C)c(=O)n3C)CC1` is 101%; for `CC(=O)c1cccc(-c2csc3ncnc(Sc4nnnn4C)c23)c1` it is 99.4%.
As to `O=S(=O)(Nc1cccc2ncccc12)c1cccs1`, the inhibition turned out to be 94.5%.
As for `CC(NC(=O)c1ccc([N+](=O)[O-])o1)C12CC3CC(CC(C3)C1)C2` (stereo not given), the inhibition came out at 99.4%.
For `CC(C)(C)c1ccc(CN2N=Nc3ccccc3S2(=O)=O)cc1`, the inhibition was 98.8%.
Take `COc1cccc2c1C(=N)c1c(O)c3c(c(O)c1C2=O)CC(O)(C(C)=O)CC3OC1CC(N)C(O)C(C)O1` (stereo not given): the inhibition was found to be 99.1%.
Regarding `COCc1ccc(CN2CCC(C(=O)Nc3cccc(-c4cccc(Cl)c4)c3)CC2)o1`, the inhibition was determined as 97.5%.
On to `Cc1ccccc1NC(=O)C(=Cc1ccc(C(=O)O)cc1)C(=O)Nc1ccccc1C`, for which the inhibition turned out to be 90.3%.
For `COCOCCn1cc(CN2CCS(=O)(=O)N(Cc3ccc(-c4ccc(Cl)c(Cl)c4)cc3)C(C(C)C)C2=O)nn1` (stereo not given), the inhibition amounted to 92.6%.
As to `CN(C)CCNc1ncnc2c1sc1nc(N3CCCC3)c3c(c12)CC(C)(C)OC3`, the inhibition stood at 99.7%.
Take `OCCNCc1cc(Br)ccc1OCc1ccc(Cl)cc1Cl`: the inhibition worked out at 101%.
As to `O=C(C=Cc1ccccn1)c1ccccc1`, the inhibition was found to be 101%.
Same read-out and setting: the figure for `CCc1ccc(O)c(CNCCNCc2cc(CC)ccc2O)c1` is 102%.
Regarding `COc1ccc(/C=C/C(=O)c2ccc3c4c(cccc24)CC3)cc1OC`, the inhibition was determined as 101%.
Turning to `O=C1CSC(=S)N1Cc1cccnc1`, the inhibition was 96.9%.
For `O=C(Nc1ccccc1)c1nc[nH]c1C(=O)NCCCNC(=O)c1[nH]cnc1C(=O)Nc1ccccc1`, the inhibition is -24.6%.
On the same count and under the same terms, then `Cc1cc(C)c(CN2CCN(CCCn3cnc(C(=O)Nc4ccc(C)c(C)c4)n3)CC2)c(C)c1`, with 102%; and `COC(=O)C1=C(C)N(Cc2ccccc2)C(=NCc2cccc(Cl)c2)N[C@H]1c1ccccc1`, with 102%; and `CCC(C)NCCOCCOc1ccc(Cl)c2ccccc12` (stereo not given), with 102%.
For `Cc1ccc(NCCN(C)C)c2c(=O)c3cc(O)ccc3sc12`, the inhibition amounted to 97.5%.
As to `CC1CCCCN1CCNC(=O)c1ccc2c(=O)n(Cc3ccc(Cl)cc3)c(=S)[nH]c2c1` (stereo not given), the inhibition amounted to 101%.
On the same count and under the same terms, the figure for `O=Nc1c(O)ccc2cc(S(=O)(=O)O)ccc12` is 84.7%.
The same measure, in the same setting: then `Cc1ccc(F)cc1-c1cc2nc(NCCCN(C)C)n(C)c(=O)c2s1`, with 101%.
Regarding `COC(=O)c1cc(=O)n(Cc2ccco2)c(=Nc2ccc(F)cc2)s1`, the inhibition is 102%.
The same measure, in the same setting: then `CCN(CC)CCNc1cccc2sc3ccccc3c(=O)c12`, with 94.6%.
As for `CN(C)S(=O)(=O)c1cccc(NC(=O)CSc2cccc3cccnc23)c1`, the inhibition stood at 99.3%.
As for `OCCN1CCN(C2CCC(c3ccc(F)cc3)c3ccc(F)cc32)CC1` (stereo not given), the inhibition was determined as 102%.
Turning to `CCN(CC)CCOc1ccc(/C(=C(/Cl)c2ccccc2)c2ccccc2)cc1`, the inhibition came to 102%.
`Cc1ccc(Cn2c(=N)n(CC(=O)c3ccccc3)c3ccccc32)cc1`: the inhibition came to 101%.
Take `CC(C)(C)OC(=O)CC(S(=O)(=O)c1ccccc1)S(=O)(=O)c1ccccc1`: the inhibition was determined as 102%.
Regarding `Cc1nc2c(OCc3ccc(OC(F)F)cc3)cccn2c1N(C)C(=O)CCC1CCCC1`, the inhibition was determined as 95.4%.
The same measure, in the same setting: then `Cc1ccc(C(=O)N2CCN(c3ccc([N+](=O)[O-])c(NCc4cccnc4)c3)CC2)cc1`, with 48.8%.
The same measure, in the same setting: the figure for `Cc1ccc(C2(CCNCc3ccc(N(C)C)cc3)CCOC(C(C)C)C2)cc1` (stereo not given) is 99.6%; for `CN(C)c1ccc(N=Nc2nc3ccccc3n2C)cc1` it is 98.1%.
As for `CC(C)CC(N)c1csc(NC(=O)Nc2ccccc2C(C)C)n1` (stereo not given), the inhibition came out at 99%.
On the same count and under the same terms, the figure for `CCN1CCN(Cc2c(O)ccc3c2O/C(=C\C=C\c2ccccc2)C3=O)CC1` is 99.1%.
Take `COc1ccccc1CCNC(=O)C1CCN(c2nnc(C)c3c(C)n(-c4ccc(C)cc4)nc23)CC1`: the inhibition amounted to 99%.
On to `Cn1nnnc1Sc1ncnc2scc(-c3ccc4c(c3)OCO4)c12`, for which the inhibition is 102%.

The next experiment has as its target PEG-3 (UniProt Q6IN02). Described as above. The settings on record: CREF/GAPDH counter-screens; HeLa PEG-Prom luciferase reporter, overnight, run 2, dose range 1, at 100 µM (top of the series) unless noted.
Consider `NCCCNc1nc(N)c([N+](=O)[O-])c(NC2CCCCC2)n1`, for which the inhibition stood at 102%.
Same read-out and setting: the figure for `O=C1NC(Cc2ccc(O)cc2)c2nc3ccc(F)cc3c(=O)n2-c2cc3ccccc3cc21` (stereo not given) is 95.8%; for `CCOC(=O)C1CCN(c2cc3c(cc2NC(=O)c2ccccc2OCC)n(C)c(=O)n3C)CC1` it is 101%.
As for `CC(=O)c1cccc(-c2csc3ncnc(Sc4nnnn4C)c23)c1`, the inhibition was found to be 100%.
Consider `O=S(=O)(Nc1cccc2ncccc12)c1cccs1`, for which the inhibition amounted to 96.5%.
Turning to `CC(NC(=O)c1ccc([N+](=O)[O-])o1)C12CC3CC(CC(C3)C1)C2` (stereo not given), the inhibition came out at 98.5%.
For the compound `CC(C)(C)c1ccc(CN2N=Nc3ccccc3S2(=O)=O)cc1`, the inhibition was 100%.
Take `COc1cccc2c1C(=N)c1c(O)c3c(c(O)c1C2=O)CC(O)(C(C)=O)CC3OC1CC(N)C(O)C(C)O1` (stereo not given): the inhibition stood at 102%.
Still for that read-out and setting: the figure for `COCc1ccc(CN2CCC(C(=O)Nc3cccc(-c4cccc(Cl)c4)c3)CC2)o1` is 99%; for `Cc1ccccc1NC(=O)C(=Cc1ccc(C(=O)O)cc1)C(=O)Nc1ccccc1C` it is 101%.
In the case of `COCOCCn1cc(CN2CCS(=O)(=O)N(Cc3ccc(-c4ccc(Cl)c(Cl)c4)cc3)C(C(C)C)C2=O)nn1` (stereo not given), the inhibition was 97.8%.
Take `CN(C)CCNc1ncnc2c1sc1nc(N3CCCC3)c3c(c12)CC(C)(C)OC3`: the inhibition came out at 102%.
Take `OCCNCc1cc(Br)ccc1OCc1ccc(Cl)cc1Cl`: the inhibition is 101%.
Same read-out and setting: then `O=C(C=Cc1ccccn1)c1ccccc1`, with 101%; and `CCc1ccc(O)c(CNCCNCc2cc(CC)ccc2O)c1`, with 101%.
Take `COc1ccc(/C=C/C(=O)c2ccc3c4c(cccc24)CC3)cc1OC`: the inhibition was 102%.
Regarding `O=C1CSC(=S)N1Cc1cccnc1`, the inhibition was found to be 101%.
Consider `O=C(Nc1ccccc1)c1nc[nH]c1C(=O)NCCCNC(=O)c1[nH]cnc1C(=O)Nc1ccccc1`, for which the inhibition was 96.8%.
For the compound `Cc1cc(C)c(CN2CCN(CCCn3cnc(C(=O)Nc4ccc(C)c(C)c4)n3)CC2)c(C)c1`, the inhibition worked out at 101%.
On to `COC(=O)C1=C(C)N(Cc2ccccc2)C(=NCc2cccc(Cl)c2)N[C@H]1c1ccccc1`, for which the inhibition is 101%.
Consider `CCC(C)NCCOCCOc1ccc(Cl)c2ccccc12` (stereo not given), for which the inhibition came out at 98.8%.
Same read-out and setting: then `Cc1ccc(NCCN(C)C)c2c(=O)c3cc(O)ccc3sc12`, with 102%; and `CC1CCCCN1CCNC(=O)c1ccc2c(=O)n(Cc3ccc(Cl)cc3)c(=S)[nH]c2c1` (stereo not given), with 99.1%.
With `O=Nc1c(O)ccc2cc(S(=O)(=O)O)ccc12`, the inhibition is 89.5%.
On to `Cc1ccc(F)cc1-c1cc2nc(NCCCN(C)C)n(C)c(=O)c2s1`, for which the inhibition is 99.2%.
For the compound `COC(=O)c1cc(=O)n(Cc2ccco2)c(=Nc2ccc(F)cc2)s1`, the inhibition was 102%.
Consider `CCN(CC)CCNc1cccc2sc3ccccc3c(=O)c12`, for which the inhibition amounted to 95.9%.
As to `CN(C)S(=O)(=O)c1cccc(NC(=O)CSc2cccc3cccnc23)c1`, the inhibition was 101%.
Take `OCCN1CCN(C2CCC(c3ccc(F)cc3)c3ccc(F)cc32)CC1` (stereo not given): the inhibition was determined as 101%.
In the case of `CCN(CC)CCOc1ccc(/C(=C(/Cl)c2ccccc2)c2ccccc2)cc1`, the inhibition was 102%.
In the case of `Cc1ccc(Cn2c(=N)n(CC(=O)c3ccccc3)c3ccccc32)cc1`, the inhibition is 102%.
For the compound `CC(C)(C)OC(=O)CC(S(=O)(=O)c1ccccc1)S(=O)(=O)c1ccccc1`, the inhibition is 101%.
With `Cc1nc2c(OCc3ccc(OC(F)F)cc3)cccn2c1N(C)C(=O)CCC1CCCC1`, the inhibition is 99.7%.
On the same count and under the same terms, then `Cc1ccc(C(=O)N2CCN(c3ccc([N+](=O)[O-])c(NCc4cccnc4)c3)CC2)cc1`, with 47.4%; and `Cc1ccc(C2(CCNCc3ccc(N(C)C)cc3)CCOC(C(C)C)C2)cc1` (stereo not given), with 101%.
Consider `CN(C)c1ccc(N=Nc2nc3ccccc3n2C)cc1`, for which the inhibition was 98.9%.
For the compound `CC(C)CC(N)c1csc(NC(=O)Nc2ccccc2C(C)C)n1` (stereo not given), the inhibition was determined as 101%.
Still for that read-out and setting: the figure for `CCN1CCN(Cc2c(O)ccc3c2O/C(=C\C=C\c2ccccc2)C3=O)CC1` is 101%; for `COc1ccccc1CCNC(=O)C1CCN(c2nnc(C)c3c(C)n(-c4ccc(C)cc4)nc23)CC1` it is 97.3%.
Still for that read-out and setting: then `Cn1nnnc1Sc1ncnc2scc(-c3ccc4c(c3)OCO4)c12`, with 97.4%.
